D3 ag – D3 dopamine receptor (human) agonism; P35462; D3R DiscoveRx beta-arrestin cells, luminescence, 90 min; max activation, %; 410,000 tested, 0.58% active; in the data active = max activation above about 30%
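Cells at 1500/well, incubated overnight, then treated with pinned compounds (dopamine as control) for 90 min at 37 degrees C. DiscoveRx reagent added for 30 - 60 minutes at room temperature; luminescence read.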
D3 antag – blocks the human D3 dopamine receptor. AID 652054. D3R cells, DiscoveRx beta-arrestin luminescence, antagonist mode; active compounds read low. max response, negative = inhibition, %. P35462. 360,000 tested, 2.5% active; in the data active = max response below about -50%; inconclusive = no clear call, values can overlap the other calls
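Cells expressing the human receptor were seeded at 1500 cells/well, incubated overnight at 37 degrees C in 5% CO2, then exposed to library compounds with dopamine controls for 90 minutes at 37 degrees C before luminescent detection.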
GLP-1R agonist – activates the human GLP-1 receptor; 380,000 tested, 0.007% active; Potency, µM (top dose mostly 45.6 µM), actives largely listed as activators; AID 624172; HEK293 GLP-1R CRE-luciferase, luminescence, 4-6 h; cells express a hypersensitive GLP-1R form; P43220
Target sequence (P43220 whole entry, looked up): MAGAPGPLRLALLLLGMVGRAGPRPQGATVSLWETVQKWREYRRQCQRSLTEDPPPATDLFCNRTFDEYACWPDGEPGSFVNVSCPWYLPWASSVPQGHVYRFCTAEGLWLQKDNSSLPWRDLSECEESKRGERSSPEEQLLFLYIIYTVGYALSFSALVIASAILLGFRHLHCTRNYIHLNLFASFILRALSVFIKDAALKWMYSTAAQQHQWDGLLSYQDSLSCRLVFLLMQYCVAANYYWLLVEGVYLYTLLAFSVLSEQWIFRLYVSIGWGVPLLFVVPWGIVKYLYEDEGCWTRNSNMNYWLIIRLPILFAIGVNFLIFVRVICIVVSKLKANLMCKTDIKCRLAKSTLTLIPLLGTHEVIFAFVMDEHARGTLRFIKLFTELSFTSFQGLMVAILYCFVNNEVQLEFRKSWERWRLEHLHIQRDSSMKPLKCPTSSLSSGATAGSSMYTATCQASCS
GLP-1R inv ag – inverse agonists of human GLP-1 receptor; HEK293 GLP-1R CRE-luciferase, luminescence, 24 h; GLP-1R form is constitutively active; Potency, µM (top dose mostly 38.3 µM), actives largely listed as inhibitors; 410,000 tested, 1.6% active; AID 624417; P43220; also: nearly all actives have a fitted effect of over 55% in size
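HEK293 cells stably co-expressing constitutively active GLP-1R and a cAMP-responsive luciferase reporter were seeded in DMEM with 10% Nu serum, given compounds after 12 h, and incubated 24 h at 37 deg C. Luminescence was then read.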
A number is an active result. Only some compounds are listed: those with a hit (about 4.3% of all), similar ones and a draw of the others. Unless noted, calls follow the shape of the dose curve; as a rule, active = well fitted curve in the direction sought with a large enough effect; inconclusive = small, poorly fitted or top-dose-only effect, or another doubt; inactive = no such curve, though single readings can be large; an effect the other way counts as inactive or inconclusive.

For CCOc1ccc(NC(=O)CCn2c(=O)c3cccn3c3cccnc32)cc1 the results were D3 ag inactive and GLP-1R inv ag inactive.
`C/C(=N\NC(=S)NC1CCCCC1)c1ccc(O)cc1` gave D3 ag inactive, D3 antag inactive, GLP-1R agonist inactive and GLP-1R inv ag inconclusive.
For CCc1c(C#N)c(SCCC(=O)Nc2ccc(C)cc2)nc2c1C(=O)CC(C)(C)C2 the results were D3 ag inactive, D3 antag inactive, GLP-1R agonist inactive and GLP-1R inv ag 2.8µM.
`Cc1ccc(NC(=S)C2=C(O)c3sccc3N(C)S2(=O)=O)cc1` gave D3 ag inactive, D3 antag -88, GLP-1R agonist inactive and GLP-1R inv ag inconclusive.
Screening CCc1ccc2c(c1)c(=O)c(S(=O)(=O)c1ccccc1)cn2CC(=O)Nc1cc(C)ccc1C returned D3 ag inactive, GLP-1R agonist inactive and GLP-1R inv ag inactive.
`Cc1cc(CN2CCN(c3ccccc3F)CC2)cs1` gave D3 ag inactive and GLP-1R inv ag inactive.
Screening CC(C)(C)NNC(=S)Nc1ccc(S(=O)(=O)N2CCOCC2)cc1 returned D3 ag 32, D3 antag inactive, GLP-1R agonist inactive and GLP-1R inv ag inactive.
`CCOC(=O)N1CCN(S(=O)(=O)N2CCCC(C(=O)NCCc3ccc(Cl)cc3)C2)CC1` (stereo not given) gave D3 ag inactive, D3 antag inactive, GLP-1R agonist inactive and GLP-1R inv ag inconclusive.
For Cc1c(C(=O)N(C)C)sc2nc(-c3ccccn3)[nH]c(=O)c12 the results were D3 ag inactive, D3 antag -57.1, GLP-1R agonist inactive and GLP-1R inv ag inactive.
For O=C(C1CCCN(Cc2cccc(F)c2)C1)N1CCCCC1 (stereo not given) the results were D3 ag inactive, D3 antag -73.3, GLP-1R agonist inactive and GLP-1R inv ag inactive.
Cc1nn(CC(=O)N2CCN(c3cccc(Cl)c3)CC2)c(=O)c2c1sc1ccccc12 was read as D3 ag inactive and GLP-1R inv ag inactive.
`OCC(O)C1OC(c2ccccc2)OC(CO)C1O` (stereo not given) gave D3 ag 30.9, D3 antag inactive, GLP-1R agonist inactive and GLP-1R inv ag inactive.
`CCOC(=O)c1c(N)sc2c(NC(C)=O)cccc12` gave D3 ag inactive, D3 antag -81, GLP-1R agonist inactive and GLP-1R inv ag inactive.
Screening Cc1ccc(S(=O)(=O)N2CCC(C(=O)NCc3ccccc3CN3CCCC3)CC2)cc1C returned D3 ag inactive, D3 antag inactive, GLP-1R agonist inactive and GLP-1R inv ag 4.47µM.
Screening O=C(CCN1C(=O)C2C3C=CC(C3)C2C1=O)N1CCN(c2ccccn2)CC1 (stereo not given) returned D3 ag inactive, D3 antag inactive, GLP-1R agonist inactive and GLP-1R inv ag inactive.
COc1ccc(NC(=O)CSc2ncc(-c3ccc(Cl)cc3)[nH]2)cc1OC was read as D3 ag inactive and GLP-1R inv ag inactive.
Screening Cn1c(-c2ccccc2)c(/C=N/NC(=O)c2ccc(O)cc2)c2ccccc21 returned D3 ag inactive, D3 antag inactive, GLP-1R agonist inactive and GLP-1R inv ag 7.08µM.
`Cn1nc(C(C)(C)C)cc1NC(=O)C1(C)CCN1C(=O)c1ccccc1CCc1ccccc1` (stereo not given) gave D3 ag inactive, D3 antag inactive, GLP-1R agonist inactive and GLP-1R inv ag inconclusive.
Screening CCOC(=O)C1(C)C=C(Nc2ccc(C(=O)O)cc2)C(=O)N1c1ccc(C(=O)O)cc1 (stereo not given) returned D3 ag inactive, GLP-1R agonist inactive and GLP-1R inv ag inactive.
Screening COc1cc(CNCCO)cc(Br)c1OCc1ccccc1Cl returned D3 ag inactive, D3 antag inactive, GLP-1R agonist inactive and GLP-1R inv ag 6.3µM.
Screening CCCCCCCC[n+]1cccc(C(=O)N(CC)CC)c1 returned D3 ag inactive, D3 antag inactive, GLP-1R agonist inactive and GLP-1R inv ag inactive.
CCOc1ccc(-c2nonc2NC(=O)COc2ccc(C)c(C)c2)cc1OCC was read as D3 ag inactive and GLP-1R inv ag inactive.
Screening O=C(CN(Cc1ccccc1)S(=O)(=O)c1ccc(Br)cc1)NCc1ccco1 returned D3 ag inactive, D3 antag inactive, GLP-1R agonist inactive and GLP-1R inv ag 7.94µM.
For O=C1CC(c2ccccc2)CC(O)=C1C=NCc1ccco1 (stereo not given) the results were D3 ag inactive, D3 antag -57, GLP-1R agonist inactive and GLP-1R inv ag inactive.
O=C(Nc1sc2c(c1C(=O)Nc1ccccc1Cl)CCCC2)c1ccccc1F was read as D3 ag inactive and GLP-1R inv ag inactive.
For COc1ccc(NC(=O)N2CCC(C(=O)c3ccc(F)cc3)CC2)cc1 the results were D3 ag inactive, D3 antag inactive, GLP-1R agonist inactive and GLP-1R inv ag inconclusive.
For O=C1c2ccccc2C2(c3cc(C(F)(F)F)cc(C(F)(F)F)c3)NCCN12 (stereo not given) the results were D3 ag inactive, D3 antag inactive, GLP-1R agonist inactive and GLP-1R inv ag 10µM.
`Cc1ccc2c(c1)C(=O)C(=O)N2CC(=O)OC(C)C` gave D3 ag inactive, D3 antag inconclusive, GLP-1R agonist inactive and GLP-1R inv ag inactive.
Screening Cc1cc(C(=O)N2CCN(C(c3ccccc3)c3ccccc3)CC2)no1 returned D3 ag inactive, D3 antag inactive, GLP-1R agonist inactive and GLP-1R inv ag inconclusive.
Screening CC(C)NS(=O)(=O)c1ccc(Oc2ncc(C(F)(F)F)cc2Cl)cc1 returned D3 ag inactive, D3 antag inactive, GLP-1R agonist inactive and GLP-1R inv ag inconclusive.
`CCC(C)(C(=O)NC1CCCC1)N(C(=O)Cc1cccs1)c1c(C)n(C)n(-c2ccccc2)c1=O` (stereo not given) gave D3 ag inactive, D3 antag inactive, GLP-1R agonist inactive and GLP-1R inv ag inactive.
CC1(C)CC(=O)C(C=Nc2ccc(C(=O)c3ccccc3)cc2N=CC2=C(O)CC(C)(C)CC2=O)=C(O)C1 was read as D3 ag inactive, D3 antag -118.5, GLP-1R agonist inactive and GLP-1R inv ag inconclusive.
Screening COc1ccc(S(=O)(=O)N2CCCCC2)cc1NCC(=O)Nc1ccc(C)cc1 returned D3 ag inactive, D3 antag inactive, GLP-1R agonist inactive and GLP-1R inv ag 8.9µM.
`COc1cc(O)ccc1/C=N/NC(=O)c1ccc([N+](=O)[O-])cc1` gave D3 ag inactive, D3 antag inactive, GLP-1R agonist inactive and GLP-1R inv ag inactive.
`CCN(CC)S(=O)(=O)c1cccc(C(=O)Nc2nc3cc4c(cc3s2)OCCO4)c1` gave D3 ag inactive, D3 antag inactive, GLP-1R agonist inactive and GLP-1R inv ag 11.2µM.
For Cc1cc(-c2nc3cc(F)ccc3s2)ccc1N the results were D3 ag inactive, D3 antag inactive, GLP-1R agonist inactive and GLP-1R inv ag inconclusive.
`CCc1ccc(NC(=O)c2ccc(F)c(S(=O)(=O)NCC3COc4ccccc4O3)c2)cc1` (stereo not given) gave D3 ag inactive, D3 antag inactive, GLP-1R agonist inactive and GLP-1R inv ag 5.01µM.
CCOc1ccc(/C=C2\SC(=O)N(CCNC(=O)C3COc4ccccc4O3)C2=O)cc1OC (stereo not given) was read as D3 ag 49.7, D3 antag inactive, GLP-1R agonist inactive and GLP-1R inv ag inactive.

Bioassay records (PubChem BioAssay)
